According to PubChem BioAssay (NCATS):
Unmarked numbers belong to inactive results. The rule behind the calls is not given here.

Test system: HIV-1 nucleocapsid protein NCp7 (binding to TG oligonucleotide)
Experiment: HIV Nucleocapsid (AID 346);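 note: potency is for inhibitors that block NC binding and lower polarization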
Settings: HIV-1 NC / fluorescein-TGTGTGTG probe, fluorescence polarization
Method in brief: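 Fluorescence polarization readout: labelled TG4xF oligo (10 nM) with 100 nM nucleocapsid protein, high-salt (250mM NaCl) Hepes pH 7.5 buffer containing zinc and fresh reducing agents. Compounds added by pin tool; incubation 1 hr, room temperature.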
Potency is the fitted concentration of half-maximal effect.

Compound | Potency
O=C(c1csnn1)N1CCC2(CCCN(Cc3ccccc3)C2)CC1 | > 20 µM
COCC(=O)N1CCC[C@@]2(CCN(C(c3ccccc3)c3ccccc3)C2)C1 | > 20 µM
O=C(Oc1ccccc1)N1CCC2(CC1)CCN(c1ccccc1)CC2 | > 20 µM
Cn1c(=O)c(-c2cc(F)cc(F)c2)nc2cncnc21 | > 20 µM
O=C(Nc1cccc(F)c1)N1CCCC2(CCN(S(=O)(=O)c3ccccc3)CC2)C1 | > 20 µM
O=C(Nc1cccc(F)c1)N1CC[C@@]2(CCCN(C(=O)c3cccc(F)c3)C2)C1 | > 20 µM
O=c1c(-c2cc(F)cc(F)c2)nc2cnc(N3CCOCC3)nc2n1Cc1cccs1 | > 20 µM
COCCNc1ncnc2ccc(-c3ccccc3C(F)(F)F)cc12 | > 20 µM
COc1cccc(Cn2c(=O)c(-c3ccc(Cl)cc3)nc3cnc(N4CCOCC4)nc32)c1 | > 20 µM
CN(C)Cc1ccccc1-c1cncnc1NCc1cccnc1 | > 20 µM
CC(=O)NCCNc1ncnc2ccc(-c3ccoc3)cc12 | > 20 µM
FC(F)(F)c1ccccc1-c1cncnc1NCCc1cnc[nH]1 | > 20 µM
COc1cccc(-c2cc(NCc3cccnc3)ncn2)c1 | > 20 µM
COc1cccc(Nc2ncc3nc(-c4cccs4)c(=O)n(C[C@H]4CCCO4)c3n2)c1 | > 4 µM
COc1ccc(CNc2nc(-c3cccc(NS(C)(=O)=O)c3)nc3ccccc23)c(OC)c1 | > 20 µM
Cc1ccccc1-c1cc(NCCN2CCOCC2)ncn1 | > 20 µM
Cc1nc2cnc(Oc3ccccc3)nc2n(Cc2cccs2)c1=O | > 4 µM
COc1ccc(CNc2nc(-c3ccc(N(C)C)cc3)nc3ccccc23)c(OC)c1 | > 20 µM
O=C(c1cccc(F)c1)N1CCC2(CC1)CN(C(c1ccccc1)c1ccccc1)C2 | > 20 µM
COc1cccc(-c2cncnc2Nc2ccc(F)cc2)c1 | > 20 µM

Compound | Potency
O=c1c(-c2ccc(F)cc2)nc2cnc(N3CCOCC3)nc2n1-c1ccccc1 | > 20 µM
Clc1ccccc1-c1nc(NCc2cccnc2)c2ccccc2n1 | > 20 µM
O=c1c(CCc2ccccc2)nc2cnc(N3CCOCC3)nc2n1C[C@H]1CCCO1 | > 20 µM
FC(F)(F)c1ccccc1-c1nc(N2CCOCC2)c2ccccc2n1 | > 20 µM
COCCn1c(=O)c(-c2ccccc2)nc2cnc(N3CCN(C)CC3)nc21 | > 20 µM
COCCNc1ccnc(-c2cccc(NS(C)(=O)=O)c2)n1 | > 20 µM
Cn1c(=O)c(-c2ccc(Cl)cc2)nc2cnc(N3CCNCC3)nc21 | > 20 µM
COc1ncc2nc(-c3cc(F)cc(F)c3)c(=O)n(C)c2n1 | > 20 µM
CN1CCCC2(CCN(C(=O)c3cccn3C)CC2)C1 | > 20 µM
Cc1nc2cnc(Oc3ccccc3)nc2n(C)c1=O | > 20 µM
COc1cccc(Cn2c(=O)c(C)nc3cnc(Nc4cccc(OC)c4)nc32)c1 | > 20 µM
N#CCCn1c(=O)c(-c2cccc(C#N)c2)nc2cnc(Oc3cccc(Cl)c3)nc21 | > 20 µM
CC(C)CN1CCCC2(CCN(C(=O)c3cnccn3)CC2)C1 | > 20 µM
Cc1noc(C)c1C(=O)N1CCC2(CCCN(C(=O)NC(C)C)C2)CC1 | > 20 µM
O=S(=O)(c1ccccc1)N1CCC2(CCCN(c3cccc(-c4ccccc4)c3)C2)CC1 | > 20 µM
CS(=O)(=O)Nc1cccc(-c2ccc3ncnc(Nc4ccccc4)c3c2)c1 | > 20 µM
COCC(=O)N1CCC2(CC1)CCN(C(=O)Nc1cccc(F)c1)CC2 | > 20 µM
CN1CCN(c2nc(-c3ccoc3)nc3ccccc23)CC1 | > 20 µM
O=S(=O)(c1ccccc1)N1CCC2(CCN(c3ncccn3)CC2)CC1 | > 20 µM
